From PubChem BioAssay (NCI)
This is part of a sample that, as a whole, favours compounds with a hit. Of some 79,000 tested, about 15% had one in any assay. Cut-off read from the data, not from the text of the source: active = growth inhibition above about 70%; inactive = the rest.

How the values were obtained:
[1] = NCI Yeast Anticancer Drug Screen. Data for the rad50 strain (AID 155);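 note: 0% = growth of vehicle-only cultures of the same strain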; conditions: S. cerevisiae rad50 strain growth inhibition; at 50.0 µM; active compounds read high
Procedure, shortened: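 Vehicle-treated cultures provide the reference for the growth inhibition reported for compound-exposed, repair-deficient yeast.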

[2] = NCI Yeast Anticancer Drug Screen. Data for the mec2-1 strain (AID 157); conditions: S. cerevisiae mec2-1 strain, at 50.0 µM, active compounds read high
Procedure, shortened: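 Cells of the genetically defined mec2-1 yeast strain are incubated with test compound. Inhibition of growth is calculated against vehicle-treated controls.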

[3] = NCI Yeast Anticancer Drug Screen. Data for the sgs1 mgt1 strain (AID 161);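 note: 0% = growth of cultures given vehicle only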; conditions: S. cerevisiae sgs1 mgt1 strain, at 50.0 µM, active compounds read high
Procedure, shortened: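 Inhibition of yeast growth, normalised to vehicle-treated controls, is reported for a strain bearing genetic alterations in DNA damage repair.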

[4] = NCI Yeast Anticancer Drug Screen. Data for the cln2 rad14 strain (AID 165);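 note: 0% = growth equal to vehicle treated cultures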; conditions: S. cerevisiae cln2 rad14 strain, at 50.0 µM, active compounds read high
Procedure, shortened: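 The screen exposed genetically defined yeast (cln2 rad14) to test compounds and scored growth inhibition relative to vehicle-treated controls.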

[5] = NCI Yeast Anticancer Drug Screen. Data for the bub3 strain (AID 167); conditions: S. cerevisiae bub3 mutant strain, at 50.0 µM, active compounds read high
Procedure, shortened: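 Mutant yeast screening strain plus compound; vehicle-treated cultures serve as the 0% inhibition reference.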

[6] = NCI Yeast Anticancer Drug Screen. Data for the mlh1 rad18 strain (AID 175); conditions: S. cerevisiae mlh1 rad18 strain growth inhibition; at 50.0 µM; active compounds read high
Procedure, shortened: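 Compound-treated yeast growth, normalised to vehicle controls. Strain bears defined DNA repair mutations.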

Measured: growth inhibition

CCOP(=O)(O)C1CCCC(C)[N-]1.CCOP(=O)(O)C1CCCC(C)[N-]1.[Cu+2] (stereo unspecified)
inactive: [1] 49.4% | [2] 33.6% | [3] 31.7% | [4] 45.2% | [5] 2.9% | [6] 26.6%

CCC1(/C=C/C(C)C)C(=O)NC(=S)NC1=O
inactive: [1] -0.75% | [2] 4.55% | [3] -0.8% | [4] 0.85% | [5] 0.05% | [6] 2.8%

N#CC(CCN1CCC(Nc2ccccc2)(c2nnnn2C2CCCCC2)CC1)(c1ccccc1)c1ccccc1
inactive: [1] -13.8% | [2] -16.6% | [3] 3.75% | [4] -5.15% | [5] 4.05% | [6] -21.6%

O=c1[nH]c(=O)n(Cl)c(=O)n1Cl
inactive: [1] 16.4% | [2] 23.1% | [3] 14.2% | [4] 6.2% | [5] 31% | [6] 21.9%

C=[CH][Sn]([Cl])([Cl])[CH]=C.CN(C)P(=O)(N(C)C)N(C)C
inactive: [1] 28.5% | [2] 32.5% | [3] 44.4% | [4] 28.1% | [5] 53.3% | [6] 54.1%

C=CCN1CC2CN=NC2(C#N)C1 (stereo unspecified)
inactive: [1] -10.8% | [2] 6.45% | [3] 0.65% | [4] -22.3% | [5] 6.7% | [6] -4.95%

CCN1CCc2cc(OC)c(OC)cc2C1
inactive: [1] 0.15% | [2] 4.7% | [3] 6.45% | [4] -25.9% | [5] -0.6% | [6] 3.5%

O=C1CC(=O)NC(=S)N1
inactive: [1] 2.15% | [2] 21.1% | [3] -13.5% | [4] -21.4% | [5] 4.85% | [6] -5.75%

C=C1C(=O)OC2CCN3CC=C(COC(=O)C(C)(O)C4(CO4)C1C)C23 (stereo unspecified)
inactive: [1] 11.1% | [2] 0.95% | [3] -20.9% | [4] -12.8% | [5] -35.5% | [6] -59.5%

BrCCCBr
inactive: [1] 15.1% | [2] 5.8% | [3] 14.4% | [4] 10.7% | [5] 12.4% | [6] 21.3%

CCOC(=O)/C(=C\c1ccc(Cl)cc1)[Se]c1ccccc1
inactive: [1] 56.9% | [2] 5.7% | [3] 28.9% | [4] 20.6% | [5] 11.3% | [6] 43%

C[C@]12CC[C@@H]3C4=CC(=O)CC[C@@H]4CC[C@H]3[C@@H]1CC[C@@H]2O
inactive: [1] -4.3% | [2] -12.1% | [3] 5.2% | [4] -8.45% | [5] 4.8% | [6] -2.75%

CN(C)P(=S)(CCPc1ccccc1)N(C)C (stereo unspecified)
inactive: [1] -13.5% | [2] -23.6% | [3] -12.8% | [4] 2.95% | [5] -5.75% | [6] -5.8%

C#CCN(C)C(=O)N(CC#C)N=O
inactive: [1] 15.2% | [2] -4.95% | [3] 1.75% | [4] -11% | [5] -6.55% | [6] -23.4%

CCOP(O)OCC
inactive: [1] 0.6% | [2] 11.4% | [3] -5.25% | [4] 23.9% | [5] -5.2% | [6] -1.35%

Cc1ccc(S(=O)(=O)Nc2cc(C)cc(CCN)c2C)cc1
inactive: [1] 17.1% | [2] -11.6% | [3] -14.6% | [4] 4.75% | [5] 5.5% | [6] -10.1%

O=C(Nc1cc(S(=O)(=O)O)cc2cc(S(=O)(=O)O)c(N=Nc3ccc([As](=O)(O)O)cc3)c(O)c12)c1ccc([N+](=O)[O-])cc1
inactive: [1] 12.7% | [2] 1.7% | [3] -7.45% | [4] -9.1% | [5] -3.4% | [6] 6.55%

N#CN=C(N)NC#N
inactive: [1] 24.1% | [2] 12.9% | [3] 7.3% | [4] 0.55% | [5] 13.8% | [6] 17.1%

ClCCN(CCCl)c1ccc(CCCCN2CCCCC2)cc1
inactive: [1] 20.2% | [2] 23.2% | [3] 21.2% | [4] 14.2% | [5] 19.2% | [6] 47%

O=[N+]([O-])c1ccc(OCc2ccc(S(=O)(=O)F)cc2Cl)c(Cl)c1
inactive: [1] 1.45% | [2] -2.95% | [3] -3.15% | [4] 20.6% | [5] -3.55% | [6] -3.6%

O=P(CCP(=O)(c1ccccc1)c1ccccc1)(c1ccccc1)c1ccccc1
inactive: [1] -17.6% | [2] -23.1% | [3] -0.5% | [4] 26.2% | [5] 3.2% | [6] 3.75%
